Test results reported in PubChem BioAssay AID1347426 (Functional Genomics Laboratory (NCATS/FGL), 2020).
Out of some 31,000 sequences screened, about 1,400 (4.5%) were called active.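 How the source made its calls: active means median seed-adjusted z-score above 1 or below -1; inactive means the rest.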 Shown is part of a subset that was picked to be rich in actives.

Experiment: Novel Modifiers of Survival Motor Neuron (SMN) Protein: Gene Identification via Genome-wide siRNA Screen
Details: HEK293T SMN2-luciferase reporter, siRNA knockdown, 72 h; actives lie on both sides
Description: Spinal muscular atrophy (SMA) is the most common neuromuscular autosomal recessive disorder and one of the leading genetic causes of infant death. SMA results from mutations inducing loss of function or deletion in the survival of motor neuron-1 gene (SMN1), leading to deficiency of the survival motor neuron (SMN) protein. Although a second nearly identical gene, SMN2, is retained in humans, its expression primarily produces an aberrantly spliced isoform that is largely unstable and quickly degraded. We performed a genome-wide RNAi screen using a cell-based reporter assay to identify genes and pathways that modulate SMN protein stability. The screen identified over 200 genes that led to the greatest increase or decrease in luciferase expression.
Using HEK293T cells stably expressing a luciferase reporter that combines the promoter and splicing based cassettes in tandem with the major portion of the native SMN2 cDNA with luciferase, we performed a genome-wide RNAi screen to identify modulators of SMN protein levels. Luciferase is expressed when full-length SMN protein is generated with luminescence signal proportional to SMN protein levels. Our luciferase-based reporter assay was used to screen Ambion Silencer Select Human Druggable Genome siRNA library (10418 genes, 3 unique siRNAs per gene) using lipid-based reverse transfection.
Briefly, 1 pmol of each siRNA was spotted to a well of a 384-well plate (Corning, Corning, NY) and 20 microL of serum-free DMEM containing […] of Lipofectamine RNAiMax (Life Technologies, Carlsbad, CA) was then added to each well. Transfected cells were maintained at 37 degrees C in 5% CO2 for 72 hours, 20 microL of ONE-Glo Reagent (Promega) was added to wells for luciferase quantification. Raw luminescence reads were normalized to Ambion(R) Silencer(R) Negative Control #2 siRNA, then log10 transformed. A robust statistical measure of median absolute deviation (MAD) to standardize siRNA activities from each screen. Common Seed Analysis was used to help prioritize clean hits as opposed to those appearing to arise from seed based off-target effects. Candidate modulators were defined as the genes having a MAD score greater than 1.0 or less than -1.0.

| Sequence | median seed-adjusted z-score |
| --- | --- |
| CCAAGUUAUUGCUAUCAGATT against PPCS | 0 (inactive) |
| CCAAUAUUGUGGAUCCUUUTT against HTR4 | 0.444 (inactive) |
| GGGACCGAGAGAUCAGAUATT against PPAP2C | -1.12 (active) |
| CACAGAUCAUUAUCUAAAUTT against LONP2 | 1.52 (active) |
| GCUUUGUCACAUAACGUGATT against SLC38A2 | -1.04 (active) |
| GAGUCCCAUUUACAGCUAUTT against PFTK2 | -1.16 (active) |
| AGACCUAGCUUUAGCACAATT against ZFAND2B | 0 (inactive) |
| GGGACGAGAUGGUAAAGAATT against ATP2B2 | 1.37 (active) |
| GACUAGUUUUGAUCAGGAATT against ZBTB5 | 0.314 (inactive) |
| GCACCUUGCAGGAUUGGAATT against PEAR1 | 0.071 (inactive) |
| GGCAGUGUUUAUUUACUAUTT against RHBDL2 | 0.0701 (inactive) |
| GCCUCGCUGUGAUCUGAUUTT against CACNG6 | -0.0499 (inactive) |
| GAACUUCAUAGUACAGCGATT against CTNNAL1 | 0.229 (inactive) |
| GCCUUCUGAUGGUAGAUCUTT against RANBP17 | -0.123 (inactive) |
| GGAAGAUUAUUACAGUCGATT against RERE | 0.129 (inactive) |
| GGAUUUUAUUCUUCACCGUTT against RBMS3 | 0.0976 (inactive) |
| GCGAUGAAAUUGUCGUGUATT against MAP3K9 | -0.498 (inactive) |
| GAGCAUUUGUGCGCAAGUUTT against NRP2 | 0.477 (inactive) |
| GCAAAUCAGAGGUUCAGAUTT against SQLE | -1.14 (active) |
| GUGUAGGGAUAGUUACCAATT against ZNF518A | -0.252 (inactive) |
| GUAGUGAAGUGUAUCCGGATT against ANXA6 | -1.01 (active) |
| CAGUGGAUAUAUCCAGUCATT against RAB20 | -0.334 (inactive) |
| GACCCAUGGUAAAAUGCAATT against TWIST1 | -0.159 (inactive) |

| Sequence | median seed-adjusted z-score |
| --- | --- |
| GCAGAGACCUACAAAAAGATT against RCN3 | -2.44 (active) |
| GGAUUUUGCCUUAGCGGUATT against OSBPL8 | 0.231 (inactive) |
| GCCUGUGACUCAUACUGGATT against ELF5 | -0.45 (inactive) |
| CCCUGACUGCAACUGCUUUTT against LDLRAD2 | -0.459 (inactive) |
| CAAGGGCACAGGCACAAAATT against SBK1 | 0.0587 (inactive) |
| GGAGUUCGUUCAGAGACCATT against MOCS2 | 0.0327 (inactive) |
| GGUUUCAACUGGACUUCUATT against MFSD5 | 0.205 (inactive) |
| UCCUAUCAGAAGUUGCAUATT against RKHD4 | 0.0683 (inactive) |
| AAGACUCACUUGUUCAACATT against ZNF772 | 0.817 (inactive) |
| CAAGCUUGUUAACAUCAAATT against NPVF | 0.588 (inactive) |
| CAAUCAAAGGGAAACUUGATT against TPT1 | 0.236 (inactive) |
| GAUAAAAACAGUCCUUUCUTT against FXYD3 | 0.254 (inactive) |
| AAAUCUUCGUGAACUUGGATT against MMD | 0.193 (inactive) |
| GAUCGUUUCCUAUACAGUATT against ESPL1 | 0.871 (inactive) |
| GGAUGCACCACAUCUAGUATT against RPS6KA3 | -0.0233 (inactive) |
| GUCACGUCUUGAUACCUCUTT against ACAD8 | 1.06 (active) |
| GGUUUCAAGAUAACCCAAATT against POU2F3 | -1.53 (active) |
| CGCAAAAAGGCAGACGAAATT against DUX5 | -0.295 (inactive) |
| CAAGUGGGCUGAGUACCAUTT against PHPT1 | 1.27 (active) |
| GCUCAUUCCAGGUCAAUCATT against MLL3 | -0.248 (inactive) |
| GGAACAAAGACUAAAAACATT against TUBB6 | 0.63 (inactive) |
| GAUGCAAACUAGUCCUGAATT against MLC1 | -0.284 (inactive) |
| GCUGCAACCUUGACUACUATT against RRM1 | -5.51 (active) |

| Sequence | median seed-adjusted z-score |
| --- | --- |
| CGUGGACCACUAUCCCAUUTT against RNF123 | 0 (inactive) |
| GGAAUGGACUCAGUGAUCATT against PFTK1 | 0.088 (inactive) |
| ACCUGAGUGUGAACCUCUATT against GDPD5 | -0.0618 (inactive) |
| GAAACGAACUGGGCAGUAUTT against FGF2 | 0.0208 (inactive) |
| GGAAAUCCUUCAUAUACAATT against ZNF549 | 0.0114 (inactive) |
| GGAACCUGGAGAUAUCAUUTT against FUT8 | 0.464 (inactive) |
| GCAAUCGGGUGGUAUCAUATT against COPS5 | -0.124 (inactive) |
| GGUUGUUGUAUACUUGCAATT against LIPJ | 0.295 (inactive) |
| CCAUCUAGCUUAUCGAUAUTT against DYRK3 | 0.358 (inactive) |
| GCUCAAUGCAGGUAUUCAATT against KLF8 | 0.0976 (inactive) |
| CAGUCCCUAUUUCAAAAUATT against PDE6G | 0.0109 (inactive) |
| CAGUAUCUAUUCACAAUGATT against TRNT1 | 0.142 (inactive) |
| GUGACUCCGUGUAUACUUATT against GCA | -0.162 (inactive) |
| CAUUCUGUGGUGAAACAUUTT against SCLY | 0.00396 (inactive) |
| GGACCACAGACAUAGUAGATT against NCOA5 | 0.947 (inactive) |
| GCAGAUAAGAUCAAGAUCATT against SRPK3 | -0.643 (inactive) |
| GCAGUAUAUUACAAACAAATT against NAT2 | -0.0495 (inactive) |
| CUACCAGCAUGUGAUGUUUTT against CH25H | -0.264 (inactive) |
| UCCUCUAAAAAUUACAGUATT against TUBB2A | 1.03 (active) |
| GGAAAGUCCUGUUUGAUCATT against RHBDL3 | 0.56 (inactive) |
| GGAGGAUAGCAGCAGAAGATT against ATP5I | -0.871 (inactive) |
| GGAAUUACGGAGAUAUAGATT against TRRAP | -1.25 (active) |
| CGCCUUUCAUUUUUGCUGATT against TGM1 | -0.286 (inactive) |
